The full list was thinned out, with hits kept by preference.
ALR H2O2 inh – human ALR oxidase inhibition via reduced H2O2; P55789; purified ALR, DTT oxidation, H2O2 HRP-luminol luminescence; inhibition, % (test concentration not listed); 3.8% of 290,000 active; AID 485317;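 active = mean replicate inhibition above about 79%, with every replicate also reaching it, limit read from the data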
PglD inh – inhibitors of Campylobacter jejuni PglD acetyltransferase; inhibition, % at 12.5 µM; 0.098% of 360,000 active; purified PglD enzyme, DTNB colorimetric CoA detection; in the data active = inhibition above about 16%, passing the limit was not always enough
ERp5 inh – inhibitors of human ERp5. inhibition, % at 9.99 µM. ERp5 insulin aggregation, absorbance 650 nm, 90 min. AID 651711. 0.05% of 350,000 active. Q15084;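 active = mean replicate inhibition above about 25%, with every replicate also reaching it, limit read from the data, passing the limit was not always enough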
ARNT-TACC3 inh – disruptors of human ARNT/TACC3 interaction. AlphaScreen His-ARNT PAS-B/GST-TACC3 binding, luminescence; TACC3 fragment carries E629A point mutation. inhibition, % at 9.99 µM. 0.66% of 390,000 active. AID 623870;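 active = mean inhibition of replicates at least 50% and at least half of replicates each reaching 50%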;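 note: 0% = complete ARNT plus TACC3 wells and 100% = ARNT alone without TACC3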
PDI turbidity – blocks human protein disulfide isomerase activity. P07237. PDI insulin aggregation turbidity, A650, 90 min. inhibition, % at 10 µM. 0.052% of 350,000 active. AID 588391;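 active = mean inhibition across replicates of 30% or more, whatever share of single replicates reach that level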
NRP1-CendR mod – alters CendR peptide binding to human NRP-1. inhibition, % at 25 µM. 0.85% of 360,000 active. FAM-RPARPAR peptide binding to NRP-1, fluorescence polarization;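 active = inhibition or corrected inhibition above about 18%, plus a signal ratio from 0.5 to 1.5, limit read from the data, passing the limit was not always enough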
Starred values were filed as active, the others as inactive; / = no result given; + = active, no number; ! = not active in a repeat.

SMILES | ALR H2O2 inh | PglD inh | ERp5 inh | ARNT-TACC3 inh | PDI turbidity | NRP1-CendR mod
Cn1cnc([N+](=O)[O-])c1Nc1cccc(O)c1 | 20 | -8 | / | 0 | 5 | 6
CCn1c(=S)[nH]c2sc3c(c2c1=O)CCCC3 | -14 | 0 | 0 | 5 | 1 | 8
COc1ccc(NC(=O)N(C)C[C@@H]2OCCCC[C@H](C)Oc3ccc(NS(=O)(=O)c4cccs4)cc3C(=O)N([C@H](C)CO)C[C@H]2C)cc1 | / | 5 | -4 | / | / | /
O=C(CCN1CCOCC1)NNC(=S)NC(=O)c1ccccc1 | 99* | -2 | 2 | 48* | 4 | 8
CO[C@H]1CN(C)C(=O)c2cc(NS(=O)(=O)CC(F)(F)F)ccc2OC[C@H](C)N(CC2CCCCC2)C[C@@H]1C | / | -3 | 2 | / | / | /
Cc1cc(NC(=O)CCCC(=O)NCc2ccccc2)no1 | -8 | / | 3 | / | 7 | 36*
CC(=O)Nc1ccc(SCC(=O)Nc2sccc2C#N)cc1 | 99* | / | 5 | 6 | -7 | -13
C[C@H](CO)N1C[C@H](C)[C@@H](CN(C)S(=O)(=O)c2ccc(Oc3ccccc3)cc2)OCc2cnnn2CCCC1=O | / | 1 | 89*! | 15 | 19 | -30
CCNc1nc(CC)nc2c1oc1ccccc12 | -3 | / | / | 0 | 1 | 8
Cc1noc(NS(=O)(=O)c2ccc(NC(=O)CSc3nc4c(cc3C#N)CCCC4)cc2)c1C | 95* | 2 | -1 | -5 | -6 | -10
Cc1noc(C)c1NC(=O)N(C)C[C@H]1Oc2ccc(NC(=O)Cc3ccccc3)cc2CC(=O)N([C@@H](C)CO)C[C@@H]1C | / | -4 | -4 | / | / | /
C=C1CC(C(=O)N/N=C/c2ccc(O)cc2)C1 | 100* | / | / | -4 | -1 | 4
NC1=NC(=O)/C(=C/c2cn(CCC(=O)O)nc2-c2ccc(Cl)cc2)S1 | 98* | / | 2 | 6 | -2 | -98
Cc1[nH]n(-c2ccccc2)c(=O)c1C=Nc1cnc2ccccc2c1 | -5 | -1 | / | 0 | 2 | 6
CC(C)C#Cc1cnc2c(c1)C(=O)N([C@@H](C)CO)C[C@@H](C)[C@@H](CN(C)C(=O)Cc1ccccn1)O2 | / | -5 | -5 | / | / | /
Nc1ccc(-c2nc3c(Cl)cc(N)cc3[nH]2)cc1 | 99* | 4 | / | -4 | 4 | -13
C[C@@H]1CN([C@@H](C)CO)C(=O)Cc2cc(NC(=O)CCCCCC(=O)Nc3ccccc3N)ccc2O[C@@H]1CN(C)S(=O)(=O)c1ccc(F)cc1 | / | 0 | 8 | / | / | /
Cc1cccc(-n2c(=S)[nH]c3c(oc4ccccc43)c2=O)c1 | 90* | -1 | -1 | -2 | 2 | -13
CC(C)NC(=O)Nc1ccc2c(c1)CC(=O)N([C@@H](C)CO)C[C@@H](C)[C@@H](CN(C)Cc1ccc(Oc3ccccc3)cc1)O2 | / | 6 | -3 | + | / | /
OCCCn1c(-c2ccccc2)csc1=Nc1ccccc1 | 40 | 9 | -6 | 29 | 7 | -4
C[C@@H](NC(=O)C[C@@H]1C=C[C@H](NS(=O)(=O)c2cccc(F)c2)[C@H](CO)O1)c1ccccc1 | / | -1 | 2 | 8 | / | /
Cc1cc(NC(=O)CSc2nnc(CNC(=O)c3cccc(C(F)(F)F)c3)o2)no1 | 1 | -1 | 4 | 46* | 6 | -2
CCOC(=O)c1c(CCl)nc2ccccc2c1-c1ccccc1 | 96* | / | -1 | -3 | 6 | 4
COc1ccc(Nc2nc(NCC3CCCO3)c3ccccc3n2)c(OC)c1 (centres undefined) | 98* | 8 | -6 | / | -4 | -6
COC(=O)c1ccccc1S(=O)(=O)N1CCC(C(=O)OCc2ccc([N+](=O)[O-])cc2)CC1 | 0 | -5 | 2 | 1 | 1 | 25*
CC1Cc2nc(SCC(=O)Nc3nccs3)n(C)c(=O)c2S1 (centres undefined) | 98* | 0 | -2 | 0 | 6 | -9
O=[N+]([O-])c1ccc(Nc2ccc(N3CCOCC3)cc2)c([N+](=O)[O-])c1 | 99* | / | 0 | -7 | 12 | 3
OCCOCCn1c(CCNc2nc(-c3ccc(Cl)cc3)cs2)nc2cc(Cl)c(Cl)cc21 | 71 | 4 | -4 | -1 | -7 | 36*
CN(C)CC(=O)Nc1ccc2c(c1)[C@@H]1C[C@H](CC(=O)N3CCc4ccccc4C3)O[C@@H](CO)[C@@H]1O2 | / | -2 | -6 | 1 | / | /
CN1c2ccc(-c3ccccc3F)cc2[C@@H]2[C@@H](CCN2C(=O)NC2CCCC2)[C@@H]1CO | / | -2 | / | / | / | /

From PubChem
